NOMO-1 viab = STK33 inhibitor candidate reducing NOMO-1 cell viability. NOMO-1 AML viability, CellTiter-Glo luminescence, 72 h. inhibition, % (concentration not given with the values). hit rate 7.5% among 37,000. AID 2330; in the data active = inhibition above about 80%; inconclusive = no clear call, values can overlap the other calls
Hedgehog inh = blocks Sonic Hedgehog signaling. Shh-LIGHT2 Gli-luciferase reporter, 30 h. hit rate 2.1% among 22,000. inhibition, % (concentration not given with the values);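 active = mean inhibition across valid replicates above about 65%, limit read from the data; inconclusive = mean under the limit, yet half or more replicates past it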;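 note: pathway switched on by Shh-conditioned medium diluted 1 in 25 in low serum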
MITF inh = blocks MITF activity | TRPM1 promoter luciferase, luminescence, 24 h | inhibition, % (test concentration not listed) | hit rate 0.28% among 37,000 | AID 2240; in the data active = inhibition above about 85%; inconclusive = no clear call, values can overlap the other calls; inactive = below about 68%;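 note: human melanocyte line stably carrying TRPM1 promoter luciferase reporter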
Large screens that a line does not name were inactive. An excerpt weighted towards active compounds, which were near 8.1% of everything screened.

COc1ccc([N+](=O)[O-])cc1NC(=O)CN(c1ccc(C)cc1C)S(C)(=O)=O	none (no result: Hedgehog inh)
C[C@@H]1CN([C@H](C)CO)C(=O)Cc2cc(NC(=O)CCCCCC(=O)Nc3ccccc3N)ccc2O[C@@H]1CN(C)Cc1ccc(C(F)(F)F)cc1	NOMO-1 viab 141 (no result: Hedgehog inh)
O=C(CSc1nc(Nc2ccccc2)nc(N2CCOCC2)n1)N1CCc2ccccc21	none (no result: Hedgehog inh)
CCCCC/C=C/C(=O)CCc1ccc(O)c(OC)c1	NOMO-1 viab 118
Cc1cc2ccccc2n2c(SCC(N)=O)nnc12	none (no result: Hedgehog inh)
C=CCn1c2ccccc2c2nnc(SCc3ccc([N+](=O)[O-])cc3)nc21	none (no result: Hedgehog inh)
N#CCSc1nc2cc(C(=O)NCc3ccccc3)ccc2c(=O)n1CCc1ccccc1	NOMO-1 viab inconclusive
Cc1ccc(N2C(=O)/C(=C/C=C/c3ccccc3)SC2=S)cc1	none
CCOC(=O)c1cc(NC(=O)CSc2nc3ccccc3[nH]2)ccc1Cl	NOMO-1 viab 100 (no result: Hedgehog inh)
COc1ccc(C(=O)CC2(O)C(=O)N(Cc3ccccc3)c3ccc(Br)cc32)cc1[N+](=O)[O-] (stereo not given)	NOMO-1 viab 110.6 (no result: Hedgehog inh)
O=C(CSc1nc(-c2ccccc2)cc(C(F)(F)F)n1)c1ccccc1	none (no result: Hedgehog inh)
Cc1ccc(C(=O)CC2(O)C(=O)N(CCCC#N)c3ccccc32)o1 (stereo not given)	none (no result: Hedgehog inh)
CCCCCCCCC/C=C/C(=O)CCc1ccc(O)c(OC)c1	none (no result: NOMO-1 viab, MITF inh)
OCCN1CCN(C(=S)NCc2ccco2)CC1	none (no result: Hedgehog inh)
CC(C(=O)Nc1ccc(Cl)c(Cl)c1)N(c1ccccc1)S(C)(=O)=O (stereo not given)	none (no result: Hedgehog inh)
Cc1cc(C)nc(SCC(=O)Nc2ccc(C(=O)O)cc2)n1	none (no result: Hedgehog inh)
C[C@@H]1CN([C@H](C)CO)C(=O)c2cccc(NC(=O)Nc3ccc(C(F)(F)F)cc3)c2O[C@@H]1CN(C)Cc1ccc(C(=O)O)cc1	none
COc1cccc2c1C(c1ccc3c(c1O)C(=O)CC(C)C3O)OC2=O (stereo not given)	none
C[C@@H]1CN([C@@H](C)CO)C(=O)c2cc(NC(=O)Nc3cccc4ccccc34)ccc2O[C@H]1CN(C)Cc1ccccc1	none
C/C=C1/[C@H](O[C@@H]2O[C@H](CO)[C@@H](O)[C@H](O)[C@H]2O)OC=C(C(=O)OC)[C@H]1CC(=O)OCCc1ccc(O)cc1	none
O=C(O)Cc1ccc(NC(=O)CN2C(=O)c3ccccc3C2=O)cc1	none (no result: Hedgehog inh)
O=C(CSc1nc(SCC(=O)c2ccccc2)c2ccccc2n1)c1ccccc1	Hedgehog inh 76
CCOC(=O)CSc1nc(Nc2ccccc2)c2cnc(N3CCOCC3)nc2n1	NOMO-1 viab 112
NC(=O)COc1ccc(C=C2C(=O)c3ccccc3C2=O)cc1	none
Cc1ccc(C)c(NC(=O)CSc2ncnc3sc4c(c23)CCC4)c1	none (no result: Hedgehog inh)
COc1ccc(Cl)cc1NC(=O)CSc1nnc(-c2ccc(Br)cc2)o1	none (no result: Hedgehog inh)
C[C@@H]1CN([C@H](C)CO)C(=O)c2cc(NC(=O)Nc3ccc(F)cc3)ccc2O[C@H]1CN(C)CC1CCCCC1	none
Cc1ccc(S(=O)(=O)Nc2ccc3c(c2)C(=O)N([C@H](C)CO)C[C@H](C)[C@H](CN(C)Cc2ccc(C(F)(F)F)cc2)O3)cc1	NOMO-1 viab 93.2
CC1(C)CC[C@]2(C(=O)O[C@@H]3O[C@H](CO)[C@@H](O)[C@H](O)[C@H]3O)CC[C@]3(C)C(=CCC4[C@@]5(C)CC[C@H](O[C@@H]6OC[C@H](O)[C@H](O)[C@H]6O[C@@H]6O[C@H](CO)[C@@H](O)[C@H](O)[C@H]6O[C@@H]6OC[C@H](O)[C@H](O)[C@H]6O)[C@@](C)(CO)C5CC[C@]43C)C2C1 (stereo not given in full)	none
Cc1cccc(-c2nnc(SCC(=O)Nc3c(Cl)cc(Cl)cc3Cl)o2)c1	none (no result: Hedgehog inh)
C[C@@H]1CN([C@H](C)CO)C(=O)c2cc(NS(=O)(=O)c3ccc(F)cc3)ccc2O[C@H]1CN(C)Cc1ccc(Oc2ccccc2)cc1	NOMO-1 viab 114 (no result: Hedgehog inh)
CSC1=N/C(=C\c2ccc(Br)cc2)C(=O)S1	NOMO-1 viab 131
N#CC1=C(N)Oc2c(sc3ccccc23)C1c1ccccc1OC(=O)c1ccccc1Cl (stereo not given)	NOMO-1 viab 115
Cc1occc1-c1nnc(SCC(=O)Nc2ccccc2[N+](=O)[O-])n1-c1ccccc1	none (no result: Hedgehog inh)
COc1ccccc1CCNC(=O)c1cc(-c2ccncc2)nc2ccc(Br)cc12	NOMO-1 viab 94 (no result: Hedgehog inh)
C[C@H](CO)N1C[C@H](C)[C@H](CN(C)S(=O)(=O)c2ccc(Cl)cc2)Oc2ccc(NC(=O)Nc3ccc4c(c3)OCO4)cc2CC1=O	NOMO-1 viab 126
C[C@H](CO)N1C[C@H](C)[C@H](CN(C)Cc2ccc(Oc3ccccc3)cc2)Oc2ccc(NC(=O)Cc3cn(C)c4ccccc34)cc2C1=O	none
COC(=O)C1=C(NC(=O)c2cccc(Cl)c2)CCS1	none
O=C(OC1C(c2c(O)cc(O)c(C(=O)c3ccc(O)cc3)c2O)OC(CO)C(O)C1O)c1cc(O)c(O)c(O)c1 (stereo not given)	none
C[C@@H]1CCCCO[C@@H](CN(C)Cc2ccc(C(F)(F)F)cc2)[C@@H](C)CN([C@H](C)CO)C(=O)c2cc(NS(=O)(=O)c3ccc(F)cc3)ccc2O1	NOMO-1 viab 110.2
COc1ccc(S(=O)(=O)Nc2cccc3c2O[C@@H](CN(C)CC2CCCCC2)[C@@H](C)CN([C@H](C)CO)C3=O)cc1	Hedgehog inh 71
C[C@@H]1CN([C@H](C)CO)C(=O)c2cc(NC(=O)Nc3ccc(F)cc3)ccc2O[C@@H]1CN(C)CC1CCCCC1	none
COc1cccc2sc(=NC(=O)CC34CC5CC(CC(C5)C3)C4)n(C)c12	none (no result: Hedgehog inh)
COc1ccc(OC)c(S(=O)(=O)N(C)CC(=O)Nc2ccc(F)cc2)c1	none (no result: Hedgehog inh)
Cc1cc(C)c(C#N)c(SCC(=O)c2cc3ccccc3oc2=O)n1	none (no result: Hedgehog inh)
COc1cc([C@@H]2c3cc4c(cc3C(OC3O[C@@H]5COC(C)O[C@H]5[C@H](O)[C@H]3O)C3COC(=O)[C@@H]32)OCO4)cc(OC)c1O (stereo not given in full)	NOMO-1 viab 101
CC(C)(C)C1CCc2c(sc(NC(=O)COc3ccccc3Cl)c2C(N)=O)C1 (stereo not given)	NOMO-1 viab 104.3 (no result: Hedgehog inh)
Cc1ccc(C(C)C)c(OCCSc2nc(N)cc(N)n2)c1	none (no result: Hedgehog inh)
N#Cc1c(-c2ccccc2)n2c(-c3ccccc3)nn(-c3ccccc3)c2nc1=O	none (no result: Hedgehog inh)
COc1ccc(-n2c(-c3cccc(OC)c3)csc2=NCc2cccnc2)cc1	Hedgehog inh 71
C[C@@H]1CN([C@H](C)CO)C(=O)c2cc(NC(=O)Nc3ccc(C(F)(F)F)cc3)ccc2O[C@@H]1CN(C)CC1CCCCC1	NOMO-1 viab 126 (no result: Hedgehog inh)
C[C@@H]1CN([C@H](C)CO)C(=O)c2cc(NC(=O)Cc3cn(C)c4ccccc34)ccc2O[C@@H]1CN(C)Cc1ccc(-c2ccccc2)cc1	NOMO-1 viab 112 (no result: Hedgehog inh)
COc1ccc(C(C)NC(=O)c2cc(-c3ccccn3)nc3ccc(Cl)cc23)cc1OC (stereo not given)	none (no result: Hedgehog inh)
C[C@@H]1CN([C@H](C)CO)C(=O)Cc2cc(N(C)C)ccc2O[C@H]1CN(C)S(=O)(=O)c1cccs1	none
